Screening results (PubChem)
TRb-SRC2 inh – qHTS for Inhibitors of the Interaction of Thyroid Hormone Receptor and Steroid Receptor Coregulator 2. Thyroid hormone receptor beta (Homo sapiens), P10828. TRbeta-SRC2 peptide binding, fluorescence polarization; receptor liganded with 1 µM T3. Potency, µM (top dose mostly 106 µM), inactives show at the top dose activity change, negative = inhibition, most hits filed as inhibitors. 0.065% of 280,000 active. AID 1469, 2008;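 also: plate controls were bound peptide for no effect and peptide without receptor for full effect; nearly all actives have a fitted effect of over 50% in size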
Target sequence (P10828 whole entry, looked up): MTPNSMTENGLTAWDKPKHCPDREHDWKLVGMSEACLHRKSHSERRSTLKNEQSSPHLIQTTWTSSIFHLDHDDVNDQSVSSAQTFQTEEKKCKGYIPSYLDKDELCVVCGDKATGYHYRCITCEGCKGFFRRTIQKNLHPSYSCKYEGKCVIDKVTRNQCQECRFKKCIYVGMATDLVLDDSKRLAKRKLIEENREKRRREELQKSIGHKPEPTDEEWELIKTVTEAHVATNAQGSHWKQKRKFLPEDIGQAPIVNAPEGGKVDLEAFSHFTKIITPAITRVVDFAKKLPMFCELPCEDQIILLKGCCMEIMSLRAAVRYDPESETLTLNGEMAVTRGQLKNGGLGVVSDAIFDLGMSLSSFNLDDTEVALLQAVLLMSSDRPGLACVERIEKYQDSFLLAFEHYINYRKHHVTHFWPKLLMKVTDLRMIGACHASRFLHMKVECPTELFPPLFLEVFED
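Fluorescence polarization of 20 nM Texas Red SRC2 peptide (20-aa NR interaction domain) bound to 0.6 uM human TRb ligand-binding domain, with 1 uM T3, after 5 hr at ambient temperature; inhibition seen as decreased polarization.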
TexasRed fluor – Total Fluorescence Counterscreen for Inhibitors of the Interaction of Thyroid Hormone Receptor and Steroid Receptor Coregulator 2. TRb/SRC2 Texas Red total fluorescence interference. Potency, µM (highest dose often 106 µM), inactives show top-dose fluorescence change, negative = quenching. 0.29% of 280,000 active; active = well fitted curve in either direction with a large enough effect; inconclusive = small, poorly fitted or top-dose-only effect
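Human TRb ligand-binding domain at 0.6 uM with 20 nM Texas Red SRC2 peptide in Tris buffer containing 1 uM T3 and 5% DMSO, incubated with compound 5 h at ambient temperature. Total fluorescence (555/632 nm) calculated as parallel + 2 × perpendicular.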
Tau ThT inhib – qHTS for Inhibitors of Tau Fibril Formation, Thioflavin T Binding | Potency, µM (highest dose often 57.4 µM), inactives show at the top dose activity, negative = inhibition, actives largely listed as inhibitors | recombinant tau K18 P301L, heparin-induced fibrillization, ThT fluorescence | AID 1460, 2008 | 2.1% of 270,000 active | Microtubule-associated protein tau (Homo sapiens), P10636; also: nearly all actives have a fitted effect of over 55% in size
Target sequence (P10636 561-689 P618L limits assumed): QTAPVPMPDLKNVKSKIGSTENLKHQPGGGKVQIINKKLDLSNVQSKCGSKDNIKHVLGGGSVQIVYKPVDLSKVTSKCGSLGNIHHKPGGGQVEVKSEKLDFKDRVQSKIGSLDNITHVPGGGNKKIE
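K18 P301L tau (15 uM + 0.24 uM Alexa 594-tagged), heparin 20 uM, NaOAc pH 7, 6 h 37 C; ThT 30 uM, 1 h RT, ex 450/em 510 nm.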
Tau FP inhib – qHTS for Inhibitors of Tau Fibril Formation, Fluorescence Polarization; 0.39% of 280,000 active; K18 P301L tau heparin fibrillization, Alexa594 FP, 6 h; Potency, µM (top dose mostly 57.7 µM), for the others: at the highest dose activity, negative = inhibition, hits mostly inhibitors; AID 1468, 2008; also: nearly all actives have a fitted effect of over 55% in size
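Human K18 P301L fragment (15 uM unlabeled plus 0.24 uM Alexa 594-labeled) in 100 mM sodium acetate pH 7 with compound, aggregation induced by 20 uM heparin for 6 hr at 37 C. ThT (30 uM) added for 1 hr, then Alexa 594 FP read.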
Tau fluor cs – Counterscreen qHTS for Inhibitors of Tau Fibril Formation, Fluorescence Polarization | tau K18 P301L (four-repeat tau fragment) Alexa594 fluorescence, heparin fibrillization | Potency, µM (top dose mostly 57.7 µM), without a hit: at the top dose activity change, negative = decrease | AID 1463, 2008 | 0.93% of 280,000 active; also: nearly all actives have a fitted effect of over 55% in size
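Human K18 P301L tau (15 uM unlabeled plus 0.24 uM Alexa 594-labeled, final) in 100 mM sodium acetate pH 7 was mixed with compound and 20 uM heparin and incubated 6 hr at 37 C.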
* marks the source's active call; other numbers are inactive results; [ ] = dose if it differs, or a comment. An excerpt weighted towards active compounds, which were near 3.1% of everything screened. Unless noted, calls follow the shape of the dose curve; as a rule, active = well fitted curve in the direction sought with a large enough effect; inconclusive = small, poorly fitted or top-dose-only effect, or another doubt; inactive = no such curve, though single readings can be large; an effect the other way counts as inactive or inconclusive. Unless noted, % is scaled to controls: 0 for no effect and ±100 for the full control effect; potency is read from the fitted curve at half-maximal effect.

CCc1cccc(NC(=O)C2CCCN2S(=O)(=O)c2ccc3c(c2)n(C)c(=O)c(=O)n3C)c1 (stereo unspecified) was read as TRb-SRC2 inh 7%, TexasRed fluor -3%, Tau ThT inhib inconclusive, Tau FP inhib -2% and Tau fluor cs -5%.
Screening O=C(O)c1cccc(S(=O)(=O)Nc2ccc([N+](=O)[O-])cc2O)c1 returned TRb-SRC2 inh 3%, TexasRed fluor -3%, Tau ThT inhib -25%, Tau FP inhib inconclusive and Tau fluor cs -24%.
Screening O=C(CNc1ccc2ccccc2c1)N/N=C/c1cc2ccccc2nc1Cl returned TRb-SRC2 inh -5%, TexasRed fluor -2%, Tau ThT inhib inconclusive, Tau FP inhib -1% and Tau fluor cs 13µM*[quencher].
Screening Cc1ccccc1-n1sc2cc(F)ccc2c1=O returned TRb-SRC2 inh -4%, TexasRed fluor -1%, Tau ThT inhib 10µM*, Tau FP inhib 25µM* and Tau fluor cs -14%.
`CCOc1cc(/C=N/N=C2/NC(=O)C(CC(=O)O)S2)ccc1OCc1ccc(Cl)cc1Cl` (stereo unspecified) gave TRb-SRC2 inh 9%, TexasRed fluor -6%, Tau ThT inhib inconclusive, Tau FP inhib -1% and Tau fluor cs 8%.
Screening Cc1nc(Nc2ccccc2)sc1-c1ccccc1 returned TRb-SRC2 inh 6%, TexasRed fluor -2%, Tau ThT inhib inconclusive, Tau FP inhib 12% and Tau fluor cs 7.9µM*[quencher].
`Cc1ccc(/C=c2\sc3nc(-c4ccco4)nn3c2=O)o1` gave TRb-SRC2 inh -3%, TexasRed fluor -5%, Tau ThT inhib 18µM*, Tau FP inhib inconclusive and Tau fluor cs -29%.
Screening CC(NC(=O)C(=O)NN=C1CCCC1)c1ccccc1 (stereo unspecified) returned TRb-SRC2 inh 4%, TexasRed fluor 1%, Tau ThT inhib -7%, Tau FP inhib -5% and Tau fluor cs -11%.
Screening Cc1ccc(NC(=O)Cn2sc3nc(C)cc(C)c3c2=O)c(Cl)c1 returned TRb-SRC2 inh 6%, TexasRed fluor -5%, Tau ThT inhib 28µM*, Tau FP inhib inconclusive and Tau fluor cs -9%.
Screening Cc1cccc(C)c1OCc1nnc(NC(=O)CSc2ccc(Cl)cc2)s1 returned TRb-SRC2 inh 6%, TexasRed fluor -2%, Tau ThT inhib 2%, Tau FP inhib inconclusive and Tau fluor cs -3%.
Screening CCOc1ccc(S(=O)(=O)N2CCN(c3ccccc3)CC2)cc1C(N)=O returned TRb-SRC2 inh -4%, TexasRed fluor 5%, Tau ThT inhib 4%, Tau FP inhib -1% and Tau fluor cs -2%.
`Cc1nnc(N/N=C/c2ccc(-c3ccccc3F)o2)n1N` gave TRb-SRC2 inh 1%, TexasRed fluor 1%, Tau ThT inhib 13µM*, Tau FP inhib -6% and Tau fluor cs inconclusive.
Screening CCN1C(C)=C(C(=O)OC)C(c2ccccc2)N2C(=O)[C@](O)(C(=O)OC)C(c3ccccc3)C(C(C)=O)=C12 (stereo partly specified) returned TRb-SRC2 inh 2%[11.2 µM], TexasRed fluor -3%[11.2 µM], Tau ThT inhib inconclusive, Tau FP inhib -12%[11.6 µM] and Tau fluor cs -25%[11.6 µM].
CCCCCCC1=Cc2cc(OC)c(OC)cc2C(C2(C(=O)OCC)CCCC2=O)O1 (stereo unspecified) was read as TRb-SRC2 inh 3%[11.2 µM], TexasRed fluor -17%[11.2 µM], Tau ThT inhib -6%[11.5 µM], Tau FP inhib -14%[11.6 µM] and Tau fluor cs -12%[11.6 µM].
For Cc1ccc(NC2=CC(=O)c3sc(C)nc3C2=O)cc1 the results were TRb-SRC2 inh inconclusive and TexasRed fluor -18%.
Screening Clc1cccc(CN2CCC(Cc3ccccc3)CC2)c1 returned TRb-SRC2 inh -3%, TexasRed fluor -9%, Tau ThT inhib 18µM*, Tau FP inhib -6% and Tau fluor cs 13µM*[quencher].
Screening CCCCc1nc2c(c3c1C[C@H](C)OC3)CN(S(=O)(=O)c1ccccc1C(=O)OC)CC2 returned TRb-SRC2 inh -1%[11.2 µM], TexasRed fluor -4%[11.2 µM], Tau ThT inhib 4%[11.5 µM], Tau FP inhib 6%[11.6 µM] and Tau fluor cs -6%[11.6 µM].
For CCOc1cc(S(=O)(=O)NCCc2c(C)[nH]c3ccc(C)cc23)ccc1Br the results were TRb-SRC2 inh -1%, TexasRed fluor 3%, Tau ThT inhib inconclusive, Tau FP inhib 15% and Tau fluor cs 3.5µM*[quencher].
`Brc1ccc(CNCCCSc2nnnn2-c2ccccc2)cc1` gave TRb-SRC2 inh 2%, TexasRed fluor 8%, Tau ThT inhib -5%, Tau FP inhib 2% and Tau fluor cs -10%.
`N#Cc1cc(Sc2ccccn2)c([N+](=O)[O-])cc1C#N` gave TRb-SRC2 inh 7%, TexasRed fluor -24%, Tau ThT inhib 14µM*, Tau FP inhib -17% and Tau fluor cs inconclusive.
CCOCCc1nn2c(=O)cc(COC(=O)C3CCCCC3)nc2s1 was read as TRb-SRC2 inh 2%, TexasRed fluor -2%, Tau ThT inhib -6%, Tau FP inhib 7% and Tau fluor cs 0%.
`CCCCCC(=O)/C=C/[C@H]1[C@H](O)CC(=O)[C@@H]1C/C=C\CCCC(=O)O` gave TRb-SRC2 inh 6%, TexasRed fluor -2%, Tau ThT inhib -3%, Tau FP inhib -6% and Tau fluor cs -6%.
`Oc1c(Br)cc(Cl)cc1C=Nc1ccc(N2CCOCC2)cc1` gave TRb-SRC2 inh -1%, TexasRed fluor 5%, Tau ThT inhib 16µM*, Tau FP inhib -18% and Tau fluor cs -18%.
Screening CCCCN(CC)C(=O)Cn1cc2c(n1)-c1c(oc(C(=O)N3CCCC3)c1C)CC2 returned TRb-SRC2 inh 2%, TexasRed fluor -1%, Tau ThT inhib -5%, Tau FP inhib 3% and Tau fluor cs 3%.
For O=C(NC1CCCC1)c1ccc2nc(-c3ccco3)c(-c3ccco3)nc2c1 the results were TRb-SRC2 inh 1%, TexasRed fluor -6%, Tau ThT inhib -2%, Tau FP inhib 2% and Tau fluor cs -2%.
